Source: PubChem
TRHR ag: activates the human TRH receptor; TRHR cells, calcium flux fluo-8, FDSS agonist mode; P34981; activation, % at 2 µM; AID 493084; 360,000 compounds, 0.18% hits; also: 0% is about no effect
Target sequence (P34981 whole entry, looked up): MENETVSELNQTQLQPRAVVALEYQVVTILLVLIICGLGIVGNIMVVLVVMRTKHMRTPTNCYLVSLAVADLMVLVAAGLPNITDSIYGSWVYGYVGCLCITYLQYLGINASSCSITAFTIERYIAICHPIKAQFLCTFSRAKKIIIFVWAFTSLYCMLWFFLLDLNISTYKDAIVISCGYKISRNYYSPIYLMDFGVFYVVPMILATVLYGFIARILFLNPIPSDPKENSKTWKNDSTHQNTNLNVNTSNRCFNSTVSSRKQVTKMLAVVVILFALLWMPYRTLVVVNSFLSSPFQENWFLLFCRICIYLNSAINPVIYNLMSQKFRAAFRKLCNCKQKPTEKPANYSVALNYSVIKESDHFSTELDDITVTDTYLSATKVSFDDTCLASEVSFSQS
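TRHR-expressing cells loaded with fluo-8 calcium dye; 23 nL library compound pin-transferred, kinetic FDSS fluorescence (Ex 480/Em 530) recorded about 180 s for agonist-induced calcium release, before a 10 nM TRH EC20 addition for potentiator mode.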
D1 antagonist: human D1 dopamine receptor antagonism; P21728; HEK293 TREx D1 cells, calcium flux, dopamine EC80; hits give low values; activity change, negative = inhibition, % at 10 µM; 360,000 compounds, 3.2% hits; AID 504652; in the data active = activity change below about -30%; also: % is scaled to controls: 0 for no effect and ±100 for the full control effect
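Using tetracycline-induced force-coupled D1 Hek293 cells and a calcium dye, signals were followed for 180 s after compound, then for 180 s after EC80 dopamine, to detect inhibitors.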
D1 agonist: human D1 receptor agonism. P21728. HEK293 T-REx D1 cells, calcium flux, agonist mode. activation, % at 2 µM. 360,000 compounds, 1% hits. AID 504660; also: 0% is about no effect
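Inducible HEK293 T-REx D1 cells, force-coupled to calcium signalling, were plated at 4000 cells/well with tetracycline and held overnight at 30 C. After no-wash calcium dye loading, compound-evoked calcium rise over 180 s flagged agonists.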
D1 PAM: human D1 dopamine receptor positive modulation; P21728; HEK293 TREx D1 cells, calcium flux, dopamine EC20 potentiation; potentiation, % at 10 µM; 360,000 compounds, 0.036% hits; AID 504651; in the data active = potentiation above about 30%; also: 0% is about no effect
TRHR PAM: allosterically enhances the human TRH receptor | P34981 | TRHR cells, fluo-8 calcium fluorescence, EC20 TRH enhancement | enhancement, % at 2 µM | 360,000 compounds, 0.66% hits | AID 493056; in the data active = enhancement above about 30%; also: 0% is about no effect
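TRHR-expressing cells loaded with fluo-8 calcium dye were read kinetically (ex 480/em 530) during compound addition, then stimulated with an EC20 of TRH (10 nM final). Enhancement of the Gq-mediated intracellular calcium response was scored.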
An asterisk follows results filed as active; . = not tested or not shown; ! = not confirmed by another sample. Only some compounds are listed: those with a hit (about 4.7% of all), similar ones and a draw of the others. Rule as the data show it, unless noted: active = activation above about 30%; inactive = the rest.

SMILES	TRHR ag	D1 antagonist	D1 agonist	D1 PAM	TRHR PAM
Cc1ncsc1CCOC(=O)c1cccc([N+](=O)[O-])c1	-1.5	-32.8*!	7.5	-8.0	2.1
COc1ccccc1C(=O)Nc1ccncc1	-0.5	5.8	0.6	-4.0	35.1*
Cc1ccc(S(=O)(=O)N(C)c2ccc(C(=O)Nc3cccc(C)n3)cc2)cc1	-2.3	-21.5	7.1	-5.5	-9.9
CC(OC(=O)CCCN=C1NS(=O)(=O)c2ccccc21)C(=O)c1ccccc1 (stereo unspecified)	7.5	-1.0	44.9*	-0.1	4.6
Cc1cc2c(OCC(O)CNC3CCCCC3)cccc2[nH]1 (stereo unspecified)	-0.1	-7.5	3.1	0.5	4.9
CC(O)CNC(=O)C(=O)Nc1c2c(nn1-c1ccc(Cl)cc1)CSC2 (stereo unspecified)	0.0	.	-3.0	0.3	0.0
O=C(c1cc2cc(Br)ccc2o1)N1CCN(c2ccccc2)CC1	-0.1	-7.6	0.9	-2.7	7.7
CCCN1CCN(c2nc3c([nH]2)c(=N)ncn3CC(O)CO)CC1 (stereo unspecified)	0.4	-26.8	-0.2	1.6	-4.2
O=C(Nc1ccccc1N1CCCC1)c1ccccc1F	-0.3	-10.9	4.9	-9.9	-2.2
CC1(c2ccc(OC(F)F)cc2)NC(=O)N(CC(=O)Nc2cccnc2Cl)C1=O (stereo unspecified)	6.4	-62.0*	73.1*	5.3	7.2
O=C(O)CCCCNCc1ccccc1	-1.0	5.8	0.7	0.8	-3.7
CC(C)C(NS(=O)(=O)c1ccccc1)C(=O)OCc1cc([N+](=O)[O-])cc2c1OCOC2 (stereo unspecified)	-0.8	5.7	4.5	-5.5	-7.4
CCc1ccc(NCc2cc3cc4c(cc3n(CC(=O)Nc3ccccc3Cl)c2=O)OCO4)cc1	29.1	-17.8	65.5*	-2.5	-7.4
O=C(NCCc1csc(-c2cccnc2)n1)c1ccccc1	-0.2	-47.3*!	0.2	2.8	0.2
O=C1CCCC(NCCCCCCNC2=C([N+](=O)[O-])C(=O)CCC2)=C1[N+](=O)[O-]	0.0	-92.0*	0.4	-4.5	4.9
S=c1[nH]nc(COc2ccc(Cl)cc2)n1Cc1ccco1	-0.2	7.6	1.3	-5.0	-1.4
O=C(CSc1n[nH]c(=O)n1Cc1ccccc1)Nc1ccc(F)c(F)c1F	-1.6	3.6	34.2*	-4.5	22.0
COC(=O)c1c(C)oc2ccc(N(C(=O)c3ccncc3)S(=O)(=O)c3ccc(Br)cc3)cc12	0.6	-36.6*	12.0	-0.4	-9.7
CN(/N=C/c1cc(Br)cc(Br)c1O)c1cccc(C(F)(F)F)n1	0.1	-6.0	6.4	10.2	0.7
CCOc1ccc(CCNC(=O)Cn2nc(CC)n3c(cc4ccccc43)c2=O)cc1	0.0	-43.0*	0.9	-3.7	2.7
CSc1cccc(NC(=O)Cn2nc(C)c3sc4ccccc4c3c2=O)c1	-1.0	3.3	1.7	-2.1	2.8
CCC(C(=O)Nc1cc(OC)ccc1OC)n1nc(-c2ccccc2)c2c(c1=O)CCCC2 (stereo unspecified)	-0.5	10.5	1.4	8.9	-7.7
O=C(CSc1nnc(NC(=O)C2CC(=O)N(c3ccc(F)cc3)C2)s1)NCc1ccco1 (stereo unspecified)	-0.2	11.7	1.9	-0.8	0.9
CCCSCCCNC(=O)Cn1cc2c(n1)CCC(C)C2 (stereo unspecified)	-0.7	-1.8	-0.4	-1.2	-0.8
COc1ccc(NC(=O)CSc2nccn2Cc2ccccc2)c(OC)c1	-0.1	-36.4*	8.6	-7.5	1.0
SMILES	TRHR ag	D1 antagonist	D1 agonist	D1 PAM	TRHR PAM
CC1=C(C(N)=O)C(c2ccc(C(C)C)cc2)n2nc(SCc3ccccc3F)nc2N1 (stereo unspecified)	1.0	-9.6	3.2	-0.9	-3.3
CCc1ccc(NC(=O)c2ccc(-c3ccccc3)s2)cc1	-0.8	-5.9	3.4	-2.8	-2.5
Cc1c(C(C)(C)C)s/c(=N/S(=O)(=O)c2ccccc2)n1C	0.1	-35.1*	0.2	-8.9	3.0
O=C(CCN1C(=O)CSc2ccccc21)Nc1ccc(C(F)(F)F)cc1	-0.3	-31.3*	5.8	3.7	0.5
CCOC(=O)CSc1nc2sc3c(c2c(=O)n1CC)CCCC3	0.4	21.0	2.8	-1.1	-4.3
COc1ccc2[nH]cc(C(O)CN3CCN(c4ccccc4)CC3)c2c1 (stereo unspecified)	3.0	-1.3	6.4	-2.0	-3.5
CNC(=S)N1CCN(c2ccc(Cl)c(Cl)c2)CC1	0.6	-30.6*	9.7	-7.0	-0.6
COc1cc(NC(=O)CCS(=O)(=O)c2nc(-c3ccc4c(c3)OCO4)cc(C(F)(F)F)n2)cc(OC)c1OC	-0.2	10.5	1.9	4.0	2.2
CCOCCCN(C(=O)Nc1ccc(Cl)cc1)C1CCN(C(C)=O)CC1	-0.1	-30.5*	-0.1	0.4	6.3
CC1CCN(CCCCOc2ccc(C(C)(C)C)cc2)CC1	1.5	-4.3	40.6*	-6.7	-2.9
O=C(Nc1ccc(Cl)cc1)N1CCC(c2nc(-c3cccs3)no2)CC1	0.0	-45.6*	16.8	-12.2	-13.8
CCn1c(=O)n(-c2ccc3c(c2)OCO3)c2nc(-c3ccc(C(C)C)cc3)nc(C(N)=O)c21	-0.3	19.0	1.9	-0.8	-14.6
CCOC(=O)c1[nH]c(CN2CCN(c3ccc(OC)cc3)CC2)c(C(=O)OCC)c1C	5.8	13.3	64.4*	.	-6.4
CC(=O)c1c(Cl)nc2ccc(Br)cc2c1-c1ccccc1	-0.1	3.2	2.1	7.8	35.0*
COc1ccc(CNC(=O)C(C)N(Cc2ccccc2OC)C(=O)c2snc(C(N)=O)c2N)cc1 (stereo unspecified)	0.2	16.0	2.7	-4.2	2.5
O=C(NN1C(=O)C2C3C=CC(O3)C2C1=O)c1cccc(O)c1 (stereo unspecified)	-0.1	-80.3*	2.2	-10.7	-3.2
CCc1ccc(NCc2cc3cc4c(cc3n(CC(=O)Nc3cccc(OC)c3)c2=O)OCO4)cc1	14.4	3.1	56.3*	-2.0	-5.0
CCC(C)c1ccc(S(=O)(=O)Nc2cccnc2)cc1 (stereo unspecified)	0.2	-51.3*	18.1	-3.5	10.2
COc1ccc(NC(=O)CSc2nc(N)c(NC(=O)c3ccccc3F)c(=O)[nH]2)cc1	-0.1	8.3	1.2	-0.7	24.7
O=C(NCc1ccccc1)/C(=C\c1ccc([N+](=O)[O-])cc1)NC(=O)c1ccco1	-0.6	-14.2	-0.2	-7.9	-4.2
COc1ccc(CC(=O)Nc2nnc(C(C)(C)C)s2)cc1OC	-0.1	-22.7	5.5	-1.9	3.6
O=C(NCCCN1CCc2ccccc2C1)Nc1ccc(Br)cc1	1.1	-25.8	40.5*	-7.0	-0.7
COc1ccccc1CCn1cc(C#N)c(=O)[nH]c1=O	0.3	3.6	2.3	-0.7	8.3
O=C(C[n+]1ccccc1)Nc1c(Cl)cc(Cl)cc1Cl	-0.7	9.1	2.3	4.8	38.7*
